Source: PubChem BioAssay (National Center for Advancing Translational Sciences (NCATS))
The sample as a whole holds a higher share of hits than the screen did.
Methyltransferases: Primary Screen for Target Class Profiling of Small Molecule Inhibitors of Methyltransferases; calls only at 40 µM; purified enzyme, MTase-Glo SAH luminescence; active compounds read low; AID 1745853, 2022; 3.9% of 25,000 active; call rule not given here
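Each enzyme was reacted with SAM and its substrate, with compounds tested once at 40 uM; SAH formed was read by MTase-Glo luminescence.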
* hit, by the source's call; i = inactive; + = active, no number; ! = a repeat was not active. On the % scale 0 is the no-effect control and ±100 the full control effect.

SMILES | Methyltransferases
Cc1cccc(NC(=O)Cn2nc3n(CC(C)C)c(=O)c4ccc(C(=O)NC(C)C)cc4n3c2=O)c1 | i
COc1ccc(CN2C(=O)c3ccc(-c4ccco4)n3CC2(C)C(=O)NC2CCC(C)CC2)cc1 (stereo not drawn) | i
CC(C)Cn1c(=O)c2ccccc2n2c(SCc3c(F)cccc3Cl)nnc12 | i
COc1ccc(NC(=O)CCc2nnc3n(CCCOC(C)C)c(=O)c4ccccc4n23)cc1 | i
CN1CC(C(=O)N2CCN(Cc3ccccc3)CC2)NC1=O (stereo not drawn) | i
CC1CCCCN1CCNC(=O)CCc1nnc2n(Cc3ccc(F)cc3)c(=O)c3ccccc3n12 (stereo not drawn) | +
COc1ccc(C(=O)Cn2nc3n(CC(C)C)c(=O)c4ccccc4n3c2=O)cc1 | i
COc1cccc(NC(=O)C2(C)CCc3cnc(NCc4ccccc4)nc32)c1 (stereo not drawn) | i
CCCNC(=O)N1CCC(Cc2ccc(CCNC(C)=O)cc2)CC1 | i
CCCS(=O)(=O)Nc1ccc(F)c(C(=O)c2c[nH]c3ncc(-c4ccc(Cl)cc4)cc23)c1F | +
Cc1ncc(C(=O)N[C@H]2CC[C@H]2NC2CCCC2)c(-c2ccccc2)n1 | i
COc1ccc(CNC(=O)CCc2nnc3n(Cc4ccc(F)cc4)c(=O)c4ccccc4n23)cc1 | i
Cn1cc(-c2ccncc2)cc1C(=O)N1CCN(c2ccc(F)cc2)CC1 | i
CCCCN1C(=O)CSc2c(c3ccccc3n2C)C1C(=O)NCCC(C)C (stereo not drawn) | i
CCC(C)NC(=O)c1ccc2c(=O)n(CC(C)C)c3nn(Cc4ccccc4)c(=O)n3c2c1 (stereo not drawn) | i
COc1ccc(NC(=O)Cn2c(=O)oc3cc(S(=O)(=O)N4CCCC4)ccc32)cc1 | i
O=C(OC[C@H]1O[C@H](O[C@]2(CO)O[C@H](CO)[C@@H](O)[C@@H]2O)[C@H](O)[C@@H](O)[C@@H]1O)c1ccc(O)cc1 | i
CC(C(=O)Nc1cc(C#N)ccc1CCCC(=O)O)c1ccc(F)c2ccccc12 (stereo not drawn) | i
O=C(O)CCC1CCCN(S(=O)(=O)c2ccc(F)cc2)C1 (stereo not drawn) | i
O=C(CCC(=O)n1ncc2ccc(Cl)cc21)N1CCN(c2ccccc2)CC1 | i
COCC(=O)NC[C@H]1CCN(Cc2ccc(C)s2)C[C@H]1N(C)C | i
Cc1c(O)cc(O)c2c(=O)c(O)c(-c3ccc(O)c(O)c3)oc12 | +
CC1(C)[C@H]2CC[C@@H](CNC(=O)c3ccc4ccccc4n3)[C@@H]1C2 | i
CCC(C)NC(=O)c1ccc2c(=O)n(C(C)C)c3nn(CC(=O)Nc4ccccc4Cl)c(=O)n3c2c1 (stereo not drawn) | i
C/C=C(/C)C(=O)OC1C=C2C3C(C)C(C)C(OC(=O)C(C)C(C)O)CC3(C)CCC2(C)C2(C)CC(OC(C)=O)C3C(C)(C)C(O)C(=O)CC3(C)C12 (stereo not drawn) | i
SMILES | Methyltransferases
COc1ccc(-c2n[nH]n3c2nc(=O)c2ccc(C(=O)NCc4ccc(F)cc4)cc23)cc1 | i
O=C(Cn1nc2n(Cc3ccccc3)c(=O)c3ccccc3n2c1=O)NCc1ccc(Cl)cc1 | i
OC[C@H]1O[C@@H](OCCc2ccccc2)[C@H](O[C@@H]2OC[C@@H](O)[C@H](O)[C@H]2O)[C@@H](O)[C@@H]1O | +
Cc1nnc2n1CCC(NC(=O)c1cccn1C)CC2 (stereo not drawn) | i
C=C(C)C(=O)OC1CC2(C)OC(=CC2=O)C(=C)CC2OC(=O)C(COC)C12 (stereo not drawn) | +
CSc1ccc(CCN2C(=O)c3ccc(-c4ccco4)n3CC2(C)C(=O)NC2CCCCC2)cc1 (stereo not drawn) | i
C=C[C@H]1[C@H](O[C@@H]2O[C@H](CO)[C@@H](O)[C@H](O)[C@H]2O)OC=C(C(=O)OC)[C@H]1CCOC(=O)c1cc(O)c(O)c(O)c1 | +
CC(C)n1nc(C#Cc2ccccc2)c2c(N)ncnc21 | i
CC1(C(=O)NC2CCCCCCC2)Cn2c(cc3occc32)C(=O)N1Cc1ccco1 (stereo not drawn) | i
NC(=O)C1CCN(C(=O)CCc2nnc3n(Cc4ccc(F)cc4)c(=O)c4ccccc4n23)CC1 | i
NC(Cc1c[nH]c2ccccc12)C(=O)O (stereo not drawn) | i
Cc1ccccc1C(=O)N1CCCN(c2ccc3nnc(-c4ccccc4)n3n2)CC1 | i
O=C(Nc1nn(Cc2ccccc2)c2cccc(N3CCOCC3)c12)C1CCC1 | i
NC(=O)c1ccc(F)c2c1C[C@@H](N(C1CCC1)C1CCC1)CO2 | i
COc1ccc2cc3n(c2c1)CC(C)(C(=O)NCC1CCCO1)N(Cc1cccs1)C3=O (stereo not drawn) | i
O=C(CCn1ccc2cc(S(=O)(=O)N3CCCCC3)ccc21)NCc1ccc(F)cc1 | i
Cn1ccc2cc3c(cc21)CCN3C(=O)Nc1cccnc1 | +
COc1ccc(C2(C(=O)N3C[C@@H](CO)[C@H](c4ccccn4)C3)CC2)cc1 | i
CCc1cc2c(cc3n2CC(C)(C(=O)NC2CCC(C)CC2)N(Cc2cccc(Cl)c2)C3=O)s1 (stereo not drawn) | i
O=c1[nH]c2ccc(S(=O)(=O)NCCC3=CCCCC3)cc2[nH]1 | i
CN(CC(=O)N(Cc1ccc(C2CCCCC2)cc1)c1ccc(C(=O)O)cc1)S(=O)(=O)c1c(F)c(F)c(F)c(F)c1F | +
Cc1ccc(N2C(=O)CSc3c(c4ccccc4n3C)C2C(=O)NCCCOC(C)C)cc1C (stereo not drawn) | i
COc1ccc(OC)c(NC(=O)N2Cc3c(sc4c3CCCC4)-n3cccc3C2c2ccccc2)c1 (stereo not drawn) | i
O=C(Nc1ccc(F)c(Cl)c1)N1CCn2cccc2C1Cc1ccccc1 (stereo not drawn) | +
COc1ccc2cc3n(c2c1)CC(C)(C(=O)NC1CCCC1)N(Cc1ccc(C)cc1)C3=O (stereo not drawn) | i
SMILES | Methyltransferases
C[C@@H]1O[C@@H](OC[C@H]2O[C@@H](OCCc3ccccc3)[C@H](O)[C@@H](O)[C@@H]2O)[C@H](O)[C@H](O)[C@H]1O | i
CC(C)=CCC[C@](C)(O[C@@H]1O[C@H](CO[C@@H]2O[C@@H](CO)[C@H](O)[C@H]2O)[C@@H](O)[C@H](O)[C@H]1O)[C@H]1CC[C@]2(C)[C@@H]1[C@H](O)C[C@@H]1[C@@]3(C)CC[C@H](O[C@@H]4O[C@H](CO)[C@@H](O)[C@H](O)[C@H]4O[C@@H]4O[C@H](CO)[C@@H](O)[C@H](O)[C@H]4O)C(C)(C)[C@@H]3CC[C@]12C | i
CC(C)C1c2cccn2-c2sc3c(c2CN1C(=O)NCc1ccccc1)CCCC3 (stereo not drawn) | i
CC(C)CCNC(=O)C1(C)Cn2c(cc3ccccc32)C(=O)N1Cc1ccc(Cl)cc1 (stereo not drawn) | i
CCc1ccc(-c2cc3n(n2)CC(C)(C(=O)NC2CCCCC2)N(CCN2CCOCC2)C3=O)cc1 (stereo not drawn) | i
COc1cc(N2CCC(N)CC2)ccc1Nc1ncc(Cl)c(-c2c[nH]c3ccccc23)n1 | +
CCc1cc2c(cc3n2CC(C)(C(=O)NC2CCCCCC2)N(Cc2ccccc2)C3=O)s1 (stereo not drawn) | i
CN(C)CCNC(=O)c1cc2n(n1)CC(C)(C(=O)NCc1ccccc1)N(C)C2=O (stereo not drawn) | i
COc1c(-c2ccc(O)cc2)cc(OC)c2c1oc1cc(O)c(OC3OC(CO)C(O)C3O)cc12 (stereo not drawn) | i
